High-throughput results as filed in PubChem.
PLC-beta3 inh – human PLC-beta3 inhibitors, primary screen, biochemical, fluorescence. inhibition, % at 12.2 µM. AID 720704, 2013. 370,000 compounds, 0.18% hits. Purified PLC-beta3, fluorogenic substrate. 1-phosphatidylinositol 4,5-bisphosphate phosphodiesterase beta-3 (Homo sapiens), Q01970; in the data active = inhibition above about 11%;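 also: 0% = median of compound wells on plate and 100% = full blocker control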
proKLK7 act – proKLK7 zymogen activators, primary screen, biochemical, fluorescence intensity; Kallikrein-7 (Homo sapiens), P49862; purified proKLK7, EDANS-DABCYL substrate fluorescence; 100% is mature enzyme control, 0% vehicle; activation, % at 7 µM; 370,000 compounds, 0.9% hits;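 active = activation above the mean of all tested compounds plus 3 SD, computed per campaign excluding outliers beyond control limits, cut at about 13% in these data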
Target sequence (P49862 whole entry, looked up): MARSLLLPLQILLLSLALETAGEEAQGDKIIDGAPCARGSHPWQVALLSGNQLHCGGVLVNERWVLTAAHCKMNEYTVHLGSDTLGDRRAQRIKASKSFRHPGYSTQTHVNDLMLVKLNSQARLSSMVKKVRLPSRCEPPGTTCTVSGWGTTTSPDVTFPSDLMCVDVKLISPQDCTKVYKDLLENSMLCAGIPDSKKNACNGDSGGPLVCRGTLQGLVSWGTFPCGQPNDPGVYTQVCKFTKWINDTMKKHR
ADAM17 inh – ADAM17 inhibitors, primary screen, biochemical, QFRET. AID 720648, 2013. 370,000 compounds, 0.83% hits. Disintegrin and metalloproteinase domain-containing protein 17 (Homo sapiens), P78536. recombinant ADAM17, EDANS/DABCYL FRET peptide cleavage. inhibition, % at 6.95 µM;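 active = inhibition above the mean of compounds lying between control limits plus 3 SD, set per campaign, cut at about 8.5% in these data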;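 also: 0% = DMSO-only wells as the low control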
ADAM10 inh – human ADAM10 inhibitors, primary screen, biochemical, QFRET, HTS; Disintegrin and metalloproteinase domain-containing protein 10 (Homo sapiens), O14672; recombinant ADAM10, EDANS/DABCYL FRET peptide cleavage, 3 h; inhibition, % at 7 µM; 370,000 compounds, 0.62% hits; AID 720582, 2013;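 active = inhibition above a per-campaign cutoff equal to the mean of compounds falling between control-based bounds plus 3 SD, cut at about 20% in these data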;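 also: 0% = DMSO wells while the 100% control is not disclosed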
PLCg1 inh – PLC-gamma1 enzyme inhibitors, primary screen, biochemical, fluorescence, purified enzyme. inhibition, % at 12.2 µM. 370,000 compounds, 0.84% hits. 1-phosphatidylinositol 4,5-bisphosphate phosphodiesterase gamma-1 (Homo sapiens), P19174. fluorogenic substrate; in the data active = inhibition above about 9.5%
sPLA2-III inh – human group III sPLA2 inhibitors, primary screen, biochemical, QFRET, BODIPY PC-A2 liposome substrate; Group 3 secretory phospholipase A2 (Homo sapiens), Q9NZ20; QFRET BODIPY PC-A2 liposome hydrolysis, fluorescence; inhibition, % at 12.2 µM; 370,000 compounds, 0.56% hits;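 active = inhibition above mean plus 3 SD of compounds lying within the high and low control bounds, cut at about 19% in these data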;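 also: 0% = median of test compound wells and 100% = no enzyme DMSO wells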
KLK7 act conf – proKLK7 zymogen activators, confirmation, biochemical, fluorescence intensity, triplicate | shares compounds with proKLK7 act | purified proKLK7, EDANS-DABCYL substrate fluorescence; scaled: vehicle 0, mature enzyme 100 | activation, % at 7 µM | 3,200 compounds, 68% hits;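 active = activation, as change over the incubation, above the mean of all tested compounds plus 3 SD, cut at about 13% in these data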
EDANS-DABCYL int – EDANS-DABCYL substrate optical interference, artefact control for kallikrein-7 zymogen activator project, biochemical, fluorescence intensity, high throughput; shares compounds with proKLK7 act; no enzyme, 4 h; solvent 0%, active enzyme control 100%; activation, % at 7 µM; 3,200 compounds, 80% hits;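 active = activation above the all-compound mean plus 3 SD, ignoring values outside control-based bounds, cut at about 4.8% in these data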;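 also: value is the 4 h activation minus the activation read at time zero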
Active calls of the source: *; i = inactive; nt = no result shown. The list is not random: actives were taken first. Their share in the collection is about 3.4%.

SMILES	PLC-beta3 inh	proKLK7 act	ADAM17 inh	ADAM10 inh	PLCg1 inh	sPLA2-III inh	KLK7 act conf	EDANS-DABCYL int
Cc1ccc2c(c1)N(CC(=O)NC1CCCC1)C(=O)C(C)O2 (stereo not drawn)	-4	0	-4	-8	0	1	nt	nt
CC[C@]12c3[nH]c4cc(-c5ccco5)ccc4c3CCN1C(=O)[C@@H](CC(=O)NCCN1CCOCC1)C[C@@H]2C(=O)N1CCN(C(=O)c2ccco2)CC1	-175	88*	-48	-182	-132	-9	64*	86*
CC(=O)N(C)c1ccc(N=Nc2c(C)[nH]n(-c3ccccc3)c2=O)cc1	-2	1	-1	3	4	-4	nt	nt
COC(=O)[C@]12C[C@H](CC(=O)N3CCCCC3)C(=O)N(Cc3ccc(Cl)cc3Cl)C1=C[C@H](COCc1ccccc1)O[C@@H]2C	1	0	-4	4	1	-4	nt	nt
CC(=O)C1=C(C)N(CC(C)C)C(=S)NC1c1cccc(Cl)c1 (stereo not drawn)	4	2	2	9	6	-1	nt	nt
COC(=O)c1nn(-c2ccc3c(c2)OCO3)cc1O	-170	13*	-28	-79	-117	0	4	4
Cc1cc(=O)oc2c3c(cc(OCC(=O)NCC(=O)O)c12)OC(C)(C)CC3	i	43*	i	i	i	2	66*	79*
O=C(NCc1nnc2c(C(F)(F)F)cc(Cl)cn12)c1ccc(Br)o1	-8	-1	-4	-2	-2	2	nt	nt
O=C(Nc1cccnc1)c1ccc(CSc2ccc(Cl)cc2)o1	1	1	3	-3	-2	-10	nt	nt
CC(=O)N1CCc2c(sc(NC(=O)CS(=O)(=O)c3ccc(F)cc3)c2C(N)=O)C1	-28	0	-25	-82	-20	-9	nt	nt
CCN(CC(=O)Nc1c(F)cccc1F)C(=O)C1CCCO1 (stereo not drawn)	3	0	-3	-2	0	12	nt	nt
COc1ccc(Cn2c(C)c(C)c(C#N)c2NC(=O)Nc2cccc(Cl)c2)cc1	-6	0	3	3	-3	-6	nt	nt
CCOC(=O)C1=C(CSc2nc(-c3ccccc3)ccc2C#N)OC(N)=C(C#N)C1c1cccnc1 (stereo not drawn)	i	382*	-186	i	i	-24	384*	347*
O=C(CCCN1C(=O)/C(=C/c2ccccc2)SC1=S)Nc1ccc(C(=O)O)c(O)c1	5	0	-1	14	4	-26	nt	nt
CSc1ccccc1NC(=O)Cn1nc([N+](=O)[O-])cc1C	2	0	-1	6	3	1	nt	nt
CCc1cc2c(CN3CCN(CCO)CC3)cc(=O)oc2cc1O	i	49*	i	i	i	1	57*	67*
CCN(CC(=O)Nc1c(F)cccc1F)C(=O)c1ccc(S(=O)(=O)NCc2ccco2)cc1	-4	1	3	1	4	-10	nt	nt
O=C(Nc1ccc(F)cc1)Nc1sccc1-c1nc2ccccc2s1	-487	32*	-25	-63	-482	1	-184	-287
COc1ccc(C2=NS(=O)(=O)N(C)C(C(=O)NC3CCCCC3)=C2)cc1OC	-19	13*	-2	-12	-2	16	1	1
COc1cc(OC)c(OC)cc1/C=C1/Cc2ccccc2C1=O	-127	21*	-4	1	-92	3	92*	90*
Cc1ccc(CNC(=O)C(=O)NCC2OCCN2S(=O)(=O)c2ccc(Br)cc2)cc1 (stereo not drawn)	-2	1	6	6	5	-19	nt	nt
CC[C@]12c3[nH]c4cc(-c5ccco5)ccc4c3CCN1C(=O)[C@@H](CC(=O)NCCN1CCOCC1)C[C@@H]2C(=O)N1CCN(C(=O)C2CC2)CC1	i	110*	-201	i	i	-9	76*	83*
O=C(COC(=O)c1cc[n+]([O-])cc1)NCc1ccccc1Cl	-2	0	-6	-7	-1	2	nt	nt
CCc1cc2c3c(c(=O)oc2cc1O)CCCC3	i	54*	i	i	i	-6	62*	66*
Cc1cc(=O)oc2c3c(cc(OCC(=O)NC4CC4)c12)OC(C)(C)CC3	-283	15*	-280	i	-219	4	22*	27*
SMILES	PLC-beta3 inh	proKLK7 act	ADAM17 inh	ADAM10 inh	PLCg1 inh	sPLA2-III inh	KLK7 act conf	EDANS-DABCYL int
CCc1cc2c(CN3CCN(C)CC3)cc(=O)oc2cc1O	i	78*	i	i	i	0	68*	75*
COc1ccc([N+](=O)[O-])cc1NC(=O)Nc1ccccc1	0	0	-1	-3	2	-4	nt	nt
CCCN1C(=O)/C(=C/c2ccc(N3CCCC3)c(C)c2)NC1=S	-284	0	7	19	-200	-18	nt	nt
COc1ccc(-c2cn3cc(C(=O)NN)ccc3n2)cc1	i	40*	-168	-490	-401	-3	8	10.0*
Nc1c(C(=O)NCCN2CCOCC2)c2nc3ccccc3nc2n1-c1cccc(F)c1	i	30*	i	i	i	-10	-71	-73
CC[C@]12c3[nH]c4cc(-c5ccco5)ccc4c3CCN1C(=O)[C@@H](CC(=O)NCCc1ccccn1)C[C@@H]2C(=O)N1CCN(C(=O)c2ccco2)CC1	i	151*	-228	i	i	0	119*	138*
CCOC(=O)C1=C(CSc2nc(-c3ccccc3)ccc2C#N)OC(N)=C(C#N)C1c1ccccc1 (stereo not drawn)	i	470*	-160	-492	i	-31	585*	566*
